# Experimental data taken from the supplement of paper PMC10338343.
# ± gives the standard deviation.
# Tested on: EfPiwi piRISC loaded with L1MC piRNA (26 nt)
# Test: pre-steady-state target cleavage rate (min^-1); auxiliary factor: 500 nM Ephydatia muelleri Gtsf1; guide: L1MC piRNA 5'p-UAACUAAAUACUAUGCAAGCUGUAGG; MIWI and MILI are mouse PIWI proteins and EfPiwi is from a freshwater sponge; tags in brackets are library labels; higher = faster piRNA-guided slicing of the target
# Outline: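 Active affinity-purified piRISC carrying one synthetic guide (1 nM) was mixed with a transcribed, DNA-blocked target RNA library […] in HEPES–potassium acetate buffer at 33 °C for 0–8 or 0–960 min, with or without 500 nM GTSF1 partner protein. Uncleaved targets were then sequenced and normalised to depth and to weakly complementary targets. Three trials were pooled, and k3 was capped at 0.0001 min^-1. A burst-and-steady-state fit was applied to obtain the pre-steady-state cleavage rate.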
row,Sequence,pre-steady-state target cleavage rate
1,UCCUCCUACAGCUUGCUUAGUAUUUUCAAA,0.00322 ± 0.003
2,UCCUGCUACAGCUUGCAUUAGUAUUUAGUUA,0.00378 ± 0.003
3,UCCUGCUACAGCAUCCAUAGUAUUUAGUUA,0.00233 ± 0.0017
4,UCCUCCUACAGCUUGCAAUAGUAUUUAGUUA,0.0427 ± 0.014
5,UCCUGCUACAGCUUGCAAAGUUUUUAGUUA,0.00207 ± 0.002
6,UCCUGGAACAGCUUGCAUAGUAAAAAGUUA,0.00324 ± 0.0027
7,UCCUGCUACAGCUUGCAUUGUAUUUAGAAA,0.00474 ± 0.0017
8,UCCUCCUACAGCUAGCAUAGUAUUUUGUUA,0.0077 ± 0.0035
9,UCCUCCUACAGCUUGCAUAGUAUAAAGUAA,0.0031 ± 0.0024
10,UCCUGGUACACCUUGCAUAGUAUUAAGUUA,0.00356 ± 0.0032
11,UCCUGCUACAGCUUGCAAAGUAUAUAGUUA,0.00379 ± 0.0026
12,UCCUGGAAGAGCUUGCAUAGAAUUUAGUUA,0.00403 ± 0.0018
13,UCCUCCUACAGCUAGCAUAGUAUUUAGAAA,0.00378 ± 0.0016
14,UCCUGGAUGAGCUUCCAUAGUAUUUAGUUA,0.00346 ± 0.0018
15,UCCUCCUACACCUUGCAUAGUAUUUACAAA,0.00304 ± 0.0025
16,UCCUGGAACAGCUUGCAUAGUUUUUAGAUA,0.00205 ± 0.0016
